Calls of active or inactive are those of the source. The calls were made as follows: active = hit-call score of the fitted dose curve at least 0.9, where 1 is the maximum; inactive = score below 0.9.
Columns and labels:
[1] = target: Transcription factor E2F1 (Homo sapiens) (UniProt Q01094); experiment: ATG_E2F_CIS: Attagene CIS-FACTORIAL HepG2 Assay for human E2F Transcription Factor 1 (AID 2282935); details: HepG2 Attagene cis-reporter, E2F reporter RNA transcripts; actives raise or lower the signal
Procedure, shortened: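 Fluorescent RT-PCR products, digested with HpaI for 2 h at 37 C, are separated by capillary electrophoresis. Source RNA comes from transfected HepG2 cultures treated for 24 h.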

[2] = ATG_E_Box_CIS: Attagene CIS-FACTORIAL HepG2 Assay for human Enhancer Box (E-box) (AID 2282936); details: HepG2 E-box cis-reporter transcription, actives raise or lower the signal
Procedure, shortened: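 Fluorescent reporter fragments separated by capillary electrophoresis gave the signal; mRNA came from HepG2 cells transfected with cis-element reporters and treated 24 h. Curves fitted bidirectionally relative to DMSO controls.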

[3] = ATG_M_61_CIS: Attagene CIS-FACTORIAL HepG2 Assay for M61 Transcription Factor (Internal Marker) (AID 2282937); details: HepG2 Attagene CIS-FACTORIAL M61 internal marker reporter; actives raise or lower the signal
Procedure, shortened: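 Cells were transfected with reporter units under cis-regulatory promoters, treated with chemicals for 24 h, then lysed for RNA. Reporter transcripts were quantified by RT-PCR and capillary electrophoresis, and activity was fitted bidirectionally against DMSO.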

[4] = ATG_EGR_CIS: Attagene CIS-FACTORIAL HepG2 Assay for human Early Growth Response 1 (EGR1) (AID 2282938); details: HepG2 Attagene CIS-FACTORIAL EGR reporter mRNA; actives raise or lower the signal
Procedure, shortened: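 Endogenous TF activity in HepG2 liver cells was gauged through cis-promoter reporter constructs transiently transfected. After 24 h dosing, reporter mRNA was quantified by RT-PCR and capillary electrophoresis, and curves fitted in both directions versus DMSO.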

[5] = ATG_M_19_CIS: Attagene CIS-FACTORIAL HepG2 Assay for M19 Transcription Factor (Internal Marker) (AID 2282939); details: HepG2 Attagene CIS-FACTORIAL M19 internal marker reporter; actives raise or lower the signal
Procedure, shortened: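 HepG2 cells transiently transfected with cis-regulated multiple reporter transcription units were dosed for 24 h; reporter mRNA was quantified by RT-PCR, 6-FAM primer-extension labelling, HpaI digestion and capillary electrophoresis, with bidirectional fitting against DMSO baseline.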

[6] = ATG_ERE_CIS: Attagene CIS-FACTORIAL HepG2 Assay for Estrogen Response Element (ERE) (AID 2282940); details: HepG2 ERE cis-reporter, Attagene RNA transcript; actives raise or lower the signal
Procedure, shortened: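 HepG2 cells transiently transfected with cis-promoter-driven multiplexed reporter transcription units report endogenous TF activity. After 24 h compound exposure, reporter mRNA is quantified by RT-PCR with capillary electrophoresis fluorescence; bidirectional fitting versus DMSO baseline.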

[7] = ATG_Ets_CIS: Attagene CIS-FACTORIAL HepG2 Assay for human Erythroblast Transformation Specific (ETS) (AID 2282941); details: HepG2 ETS cis-reporter transcription, actives raise or lower the signal
Procedure, shortened: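 Endogenous transcription factor activity read as reporter mRNA via RT-PCR and capillary electrophoresis, with gain or loss fitted bidirectionally against DMSO. Human HepG2 liver cells, transiently transfected CIS reporter constructs, 24 h exposure.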

[8] = target: Hepatocyte nuclear factor 3-beta (Homo sapiens) (UniProt Q9Y261); experiment: ATG_FoxA2_CIS: Attagene CIS-FACTORIAL HepG2 Assay for human Forkhead box A2 (FOXA2) (AID 2282942); details: HepG2 cis-reporter transcription factor activity, 24 h; actives raise or lower the signal
Procedure, shortened: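 Endogenous transcription factor activity was read in HepG2 cells carrying transiently transfected cis-promoter reporter units. After 24 h dosing, reporter mRNA was quantified by RT-PCR and capillary electrophoresis, and values fitted bidirectionally versus DMSO.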

[9] = ATG_FoxO_CIS: Attagene CIS-FACTORIAL HepG2 Assay for human Forkhead box O (FoxO) (AID 2282943); details: HepG2 Attagene cis-reporter, FoxO element, mRNA; actives raise or lower the signal
Procedure, shortened: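 HepG2, transient MRTU transfection (cis element, endogenous TFs). Dose 24 h. TriZol RNA → oligo(dT) RT → PCR → 6-FAM primer extension → HpaI cut → CE. Gain/loss vs DMSO.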

[10] = ATG_GATA_CIS: Attagene CIS-FACTORIAL HepG2 Assay for human GATA Binding Protein (AID 2282944); details: HepG2 GATA cis-element reporter, Attagene multiplex mRNA; actives raise or lower the signal
Procedure, shortened: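 HepG2 cells transiently transfected with multiplexed cis-element reporter units reflecting endogenous transcription factor activity; reporter mRNA measured after 24 h dosing by RT-PCR, 6-FAM labeling, HpaI digestion and capillary electrophoresis. Bidirectional fitting versus DMSO baseline.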

[11] = ATG_GLI_CIS: Attagene CIS-FACTORIAL HepG2 Assay for human Zinc Finger Protein GLI1 (AID 2282945); details: HepG2, Attagene cis-factorial reporter mRNA, GLI element; actives raise or lower the signal
Procedure, shortened: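 Bidirectional curve fits relative to DMSO, using reporter mRNA levels from RT-PCR plus capillary electrophoresis. Cells were HepG2 transiently carrying cis-regulated reporter constructs, harvested 24 h after dosing.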

[12] = target: Bile acid receptor (Homo sapiens) (UniProt Q96RI1); experiment: ATG_IR1_CIS: Attagene CIS-FACTORIAL HepG2 Assay for human Nuclear Receptor Subfamily 1 Group H Member 4 (NR1H4), IR1 submotif (AID 2282946); details: IR1 reporter transcription, actives raise or lower the signal
Procedure, shortened: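 HepG2 cells transiently transfected with multiplexed cis-element reporter units read endogenous transcription factor activity. After 24 h compound exposure, reporter mRNA was quantified by RT-PCR, fluorescent labelling, HpaI digestion and capillary electrophoresis; bidirectional fitting versus DMSO baseline.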

[13] = ATG_GRE_CIS: Attagene CIS-FACTORIAL HepG2 Assay for human Glucocorticoid Response Elements (GRE) (AID 2282947); details: HepG2 GRE cis-reporter, Attagene multiplex mRNA; actives raise or lower the signal
Procedure, shortened: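 Multiplexed cis-reporter mRNA induction, HepG2, 24 h post-dose. RT-PCR, FAM-labelled, HpaI-digested amplicons by CE. Bidirectional fit vs DMSO.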

[14] = ATG_ISRE_CIS: Attagene CIS-FACTORIAL HepG2 Assay for human Interferon Regulatory Factor 1 (IRF1) binding to an Interferon-Stimulated Response Element (ISRE) (AID 2282948); details: HepG2 ISRE cis-reporter (Attagene), mRNA transcription readout; actives raise or lower the signal
Procedure, shortened: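 Endogenous transcription factor activity read as reporter transcript abundance via RT-PCR and capillary electrophoresis. HepG2 cells transiently transfected, 24 h chemical exposure. Gain or loss fitted against DMSO baseline.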

[15] = ATG_M_32_CIS: Attagene CIS-FACTORIAL HepG2 Assay for M32 Transcription Factor (Internal Marker) (AID 2282949); details: HepG2 Attagene cis-factorial M32 reporter, mRNA; actives raise or lower the signal;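 also: background control marker of the multiplexed CIS panel rather than a real target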
Procedure, shortened: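 Using DMSO as baseline, bidirectional curve fits were applied to reporter mRNA signals. These came from transiently transfected HepG2 cells exposed for 24 h, with RNA analysed by RT-PCR, FAM primer extension, HpaI digestion and CE.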

[16] = ATG_M_06_CIS: Attagene CIS-FACTORIAL HepG2 Assay for M06 Transcription Factor (Internal Marker) (AID 2282950); details: HepG2 Attagene CIS-FACTORIAL M06 internal marker reporter; actives raise or lower the signal
Procedure, shortened: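 HepG2 cells transiently transfected with cis-regulated multiple reporter transcription units were exposed to chemical for 24 h; reporter mRNA was quantified by RT-PCR, 6-FAM primer labelling, HpaI digestion and capillary electrophoresis, fitted bidirectionally against DMSO.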

[17] = target: Hypoxia-inducible factor 1-alpha (Homo sapiens) (UniProt Q16665); experiment: ATG_HIF1a_CIS: Attagene CIS-FACTORIAL HepG2 Assay for human Hypoxia Inducible Factor 1 (HIF1A) (AID 2282951); details: HepG2 Attagene cis-factorial HIF1a reporter transcription; actives raise or lower the signal
Procedure, shortened: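 Measures endogenous transcription-factor activity through cis-regulated reporter mRNA in HepG2. Cells dosed 24 h; transcripts quantified by RT-PCR with 6-FAM-labelled products separated by capillary electrophoresis; DMSO serves as negative control.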

[18] = target: Hepatocyte nuclear factor 6 (Homo sapiens) (UniProt Q9UBC0); experiment: ATG_HNF6_CIS: Attagene CIS-FACTORIAL HepG2 Assay for human Hepatocyte Nuclear Factor 6 (HNF6) (AID 2282952); details: HepG2 Attagene cis-factorial HNF6 reporter transcription; actives raise or lower the signal
Procedure, shortened: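 Endogenous factor activity read in transiently transfected HepG2 via promoter-regulated reporter transcripts. RNA harvested 24 h post-dosing, reverse-transcribed, PCR-amplified, FAM-labelled, HpaI-digested and resolved by capillary electrophoresis; fitted in both directions against DMSO.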

[19] = target: Heat shock factor protein 1 (Homo sapiens) (UniProt Q00613); experiment: ATG_HSE_CIS: Attagene CIS-FACTORIAL HepG2 Assay for human Heat Shock Transcription Factor 1 (HSE) (AID 2282953); details: HepG2 HSE cis-reporter, Attagene RNA transcription; actives raise or lower the signal
Procedure, shortened: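 HepG2 cells transiently transfected with multiple reporter transcription units under cis-regulatory promoter control, measuring endogenous transcription factor activity. After 24 h chemical exposure, reporter mRNA quantified by RT-PCR, fluorescent labelling, HpaI digestion and capillary electrophoresis; bidirectional fit versus DMSO.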

[20] = ATG_MRE_CIS: Attagene CIS-FACTORIAL HepG2 Assay for human Metal Responsive Element (MRE) (AID 2282954); details: HepG2 MRE cis-reporter transcription, Attagene multiplex; actives raise or lower the signal
Procedure, shortened: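 Multiplexed cis-reporter assay in human HepG2 liver cells, 24 h incubation with test chemical. Reporter transcripts measured by RT-PCR and capillary electrophoresis; values from bidirectional curve fitting versus DMSO.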

Measured: AC50

Heat shock factor protein 1 (Homo sapiens), sequence (Q00613 whole entry, looked up): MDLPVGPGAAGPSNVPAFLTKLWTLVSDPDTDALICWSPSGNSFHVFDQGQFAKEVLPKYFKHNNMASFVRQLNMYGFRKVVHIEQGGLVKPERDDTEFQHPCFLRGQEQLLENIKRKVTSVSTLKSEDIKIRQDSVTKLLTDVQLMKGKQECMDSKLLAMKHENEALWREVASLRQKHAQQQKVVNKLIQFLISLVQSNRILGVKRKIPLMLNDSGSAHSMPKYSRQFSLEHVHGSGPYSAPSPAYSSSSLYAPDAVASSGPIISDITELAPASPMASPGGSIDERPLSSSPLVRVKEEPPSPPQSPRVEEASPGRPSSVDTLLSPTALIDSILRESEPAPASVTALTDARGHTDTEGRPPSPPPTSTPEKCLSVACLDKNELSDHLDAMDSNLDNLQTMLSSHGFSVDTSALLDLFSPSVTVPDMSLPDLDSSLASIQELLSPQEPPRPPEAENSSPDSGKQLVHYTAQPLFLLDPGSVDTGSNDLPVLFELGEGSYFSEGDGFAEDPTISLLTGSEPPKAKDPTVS
Transcription factor E2F1 (Homo sapiens), sequence (Q01094 whole entry, looked up): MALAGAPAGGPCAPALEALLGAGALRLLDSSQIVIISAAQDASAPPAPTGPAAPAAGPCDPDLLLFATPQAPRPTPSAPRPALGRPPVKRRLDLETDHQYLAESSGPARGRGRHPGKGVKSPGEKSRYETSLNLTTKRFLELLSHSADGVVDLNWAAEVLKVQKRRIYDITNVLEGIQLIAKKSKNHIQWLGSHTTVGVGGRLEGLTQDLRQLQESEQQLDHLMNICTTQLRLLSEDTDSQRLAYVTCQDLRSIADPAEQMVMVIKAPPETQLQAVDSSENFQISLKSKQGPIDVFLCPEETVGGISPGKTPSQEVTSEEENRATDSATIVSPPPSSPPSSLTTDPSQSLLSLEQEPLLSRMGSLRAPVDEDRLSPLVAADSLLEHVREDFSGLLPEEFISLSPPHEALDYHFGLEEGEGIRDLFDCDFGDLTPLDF
Hepatocyte nuclear factor 3-beta (Homo sapiens), sequence (Q9Y261 whole entry, looked up): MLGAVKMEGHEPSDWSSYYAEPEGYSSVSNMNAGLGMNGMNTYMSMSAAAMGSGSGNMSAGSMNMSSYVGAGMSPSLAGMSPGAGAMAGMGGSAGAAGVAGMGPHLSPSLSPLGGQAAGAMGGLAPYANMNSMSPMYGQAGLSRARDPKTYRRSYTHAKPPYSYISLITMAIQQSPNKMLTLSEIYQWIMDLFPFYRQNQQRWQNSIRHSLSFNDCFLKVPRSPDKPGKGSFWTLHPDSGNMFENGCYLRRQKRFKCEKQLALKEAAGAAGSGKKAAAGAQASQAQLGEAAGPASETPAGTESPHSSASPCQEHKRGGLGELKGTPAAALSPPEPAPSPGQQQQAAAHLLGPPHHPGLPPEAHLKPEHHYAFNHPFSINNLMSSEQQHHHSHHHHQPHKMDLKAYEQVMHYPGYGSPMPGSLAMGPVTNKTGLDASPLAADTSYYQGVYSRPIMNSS
Hepatocyte nuclear factor 6 (Homo sapiens), sequence (Q9UBC0 whole entry, looked up): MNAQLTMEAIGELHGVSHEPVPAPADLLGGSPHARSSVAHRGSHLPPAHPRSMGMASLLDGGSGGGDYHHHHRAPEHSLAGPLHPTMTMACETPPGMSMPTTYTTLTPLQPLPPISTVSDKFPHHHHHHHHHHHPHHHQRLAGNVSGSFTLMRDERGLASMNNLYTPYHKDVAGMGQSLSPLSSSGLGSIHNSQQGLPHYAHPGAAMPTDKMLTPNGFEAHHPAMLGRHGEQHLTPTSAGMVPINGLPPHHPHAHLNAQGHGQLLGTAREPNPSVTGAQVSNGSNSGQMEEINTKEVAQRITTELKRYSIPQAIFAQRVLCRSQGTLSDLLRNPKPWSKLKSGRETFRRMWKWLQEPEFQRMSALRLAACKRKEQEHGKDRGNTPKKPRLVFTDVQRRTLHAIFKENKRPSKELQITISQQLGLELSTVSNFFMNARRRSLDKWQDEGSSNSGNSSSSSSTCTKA
Hypoxia-inducible factor 1-alpha (Homo sapiens), sequence (Q16665 whole entry, looked up): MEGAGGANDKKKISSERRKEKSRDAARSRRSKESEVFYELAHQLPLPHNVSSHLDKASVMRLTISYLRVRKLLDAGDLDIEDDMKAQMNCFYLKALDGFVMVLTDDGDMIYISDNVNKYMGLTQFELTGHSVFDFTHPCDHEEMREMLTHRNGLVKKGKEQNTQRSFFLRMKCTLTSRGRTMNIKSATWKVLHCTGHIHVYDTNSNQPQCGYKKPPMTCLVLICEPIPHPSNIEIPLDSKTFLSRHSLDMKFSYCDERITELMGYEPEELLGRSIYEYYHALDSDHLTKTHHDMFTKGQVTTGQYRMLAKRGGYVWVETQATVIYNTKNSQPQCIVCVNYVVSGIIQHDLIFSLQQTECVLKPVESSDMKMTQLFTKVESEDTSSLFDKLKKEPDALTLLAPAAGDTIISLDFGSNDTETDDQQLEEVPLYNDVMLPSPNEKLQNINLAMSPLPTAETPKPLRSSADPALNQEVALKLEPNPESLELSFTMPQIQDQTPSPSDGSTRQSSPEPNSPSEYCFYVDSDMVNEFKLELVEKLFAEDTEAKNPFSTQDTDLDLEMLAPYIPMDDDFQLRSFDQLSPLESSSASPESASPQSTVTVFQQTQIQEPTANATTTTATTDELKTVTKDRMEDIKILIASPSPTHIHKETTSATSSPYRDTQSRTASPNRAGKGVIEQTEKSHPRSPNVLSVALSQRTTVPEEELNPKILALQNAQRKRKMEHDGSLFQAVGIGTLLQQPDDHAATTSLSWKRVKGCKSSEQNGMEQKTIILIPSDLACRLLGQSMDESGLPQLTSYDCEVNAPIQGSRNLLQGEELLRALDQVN
Bile acid receptor (Homo sapiens), sequence (Q96RI1 whole entry, looked up): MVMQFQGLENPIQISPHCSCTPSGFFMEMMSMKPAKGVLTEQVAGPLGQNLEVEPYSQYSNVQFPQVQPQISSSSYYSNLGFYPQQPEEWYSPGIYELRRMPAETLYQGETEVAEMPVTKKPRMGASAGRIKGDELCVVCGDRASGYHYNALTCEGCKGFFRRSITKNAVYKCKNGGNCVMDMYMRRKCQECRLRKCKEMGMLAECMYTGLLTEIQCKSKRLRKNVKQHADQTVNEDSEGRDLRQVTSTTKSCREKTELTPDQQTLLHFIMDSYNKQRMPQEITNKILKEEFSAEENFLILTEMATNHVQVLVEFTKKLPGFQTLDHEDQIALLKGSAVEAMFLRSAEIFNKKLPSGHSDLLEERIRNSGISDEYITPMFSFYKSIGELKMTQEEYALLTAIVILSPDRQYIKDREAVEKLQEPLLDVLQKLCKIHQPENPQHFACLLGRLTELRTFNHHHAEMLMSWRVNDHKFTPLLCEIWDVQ

CCc1c(Br)c(Br)c(Br)c(Br)c1Br
inactive: all assays above

CCCCC(CC)COP(=O)(O)OCC(CC)CCCC (stereo not given)
not listed: [12] | [13]
inactive: all other assays above

C1COCCN1
not listed: [12] | [13]
inactive: all other assays above

OCC(F)(F)C(F)(F)C(F)(F)C(F)(F)C(F)(F)C(F)F
active: [6] 6.1 µM
not listed: [12] | [13]
inactive: all other assays above

C(=C(c1ccccc1)c1ccccc1)c1ccccc1
active: [6] 0.0294 µM
not listed: [13]
inactive: all other assays above

CCCCCC=O
not listed: [12] | [13]
inactive: all other assays above

C=CC(=O)OCC(F)(F)C(F)(F)C(F)(F)C(F)(F)COC(=O)C=C
active: [2] 34.9 µM | [4] 63 µM | [11] 81.1 µM | [14] 61.4 µM | [17] 33.8 µM | [18] 60.3 µM | [19] 79 µM | [20] 56.7 µM
not listed: [12]
inactive: all other assays above
